This note sets out measurements from the supplement of paper PMC4206461.

The test relates to Pseudomonas aeruginosa PA14 wild type. Nature of the test: respiration area under curve with compound as sole nitrogen source, 24 h (OmniLog AUC (arbitrary units)); higher = more respiration / better utilisation as nitrogen source, active = 2000 or more. To be noted: plate: PM8. Here is the method: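 Biolog Phenotype MicroArray plates PM6-PM8: each di/tripeptide is the sole nitrogen source (IF-0 medium with succinate/ferric citrate and dye mix A). Tetrazolium reduction was read in the OmniLog every 15 min for 24 h at 37°C and summarised as area under the respiration curve (arbitrary units). The paper counts values below 2000 as no respiration and above 8000 as solid respiration. Replicate datasets are averaged.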
Turning to `N[C@@H](Cc1ccc(O)cc1)C(=O)NCC(=O)NCC(=O)O`, the “respiration area under curve” value is 11300 (active).
